Screening results from PubChem.
A selection: hits, their analogues and other compounds. The true share with any hit is near 5.3%.
Coupling enz: qHTS Assay for Inhibitors of Fructose-1,6-bisphosphate Aldolase from Giardia Lamblia: Coupling assay counterscreen; AID 2472, 2010; coupling enzyme system counterscreen, AmpLite Red fluorescence; 0.67% of 290,000 active; activity change, negative = inhibition, % at 58.2 µM, hits read low; in the data active = activity change below about -30%
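First, compound is pin-transferred into glyceraldehyde-3-phosphate coupling-enzyme reagent at 57.5 uM final and held 10 min at RT. Next, substrate, coupling system and AmpLite Red are added. After 20 min RT, fluorescence (525/598 nm) is read.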
JMJD2E inh: qHTS Assay for Inhibitors of Human Jumonji Domain Containing 2E (JMJD2E). AID 2147, 2009. 1.6% of 230,000 active. Potency, µM (doses to about 57.1 µM), most hits filed as inhibitors. JMJD2E catalytic domain, FDH-coupled NADH fluorescence (FDH is formaldehyde dehydrogenase); also: nearly all actives have a fitted effect of over 50% in size
Target sequence (B2RXH2 1-337 limits assumed): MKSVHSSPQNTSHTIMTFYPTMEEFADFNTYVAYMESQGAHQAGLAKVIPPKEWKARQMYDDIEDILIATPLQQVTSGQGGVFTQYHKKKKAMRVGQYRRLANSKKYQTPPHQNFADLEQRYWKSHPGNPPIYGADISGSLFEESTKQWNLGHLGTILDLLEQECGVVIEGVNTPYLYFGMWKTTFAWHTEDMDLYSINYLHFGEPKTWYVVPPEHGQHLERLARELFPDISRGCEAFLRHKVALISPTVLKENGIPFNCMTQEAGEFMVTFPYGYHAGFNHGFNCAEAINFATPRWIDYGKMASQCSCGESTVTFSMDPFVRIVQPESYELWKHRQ
Tau ThT inhib: qHTS for Inhibitors of Tau Fibril Formation, Thioflavin T Binding; Microtubule-associated protein tau (Homo sapiens), P10636; recombinant tau K18 P301L, heparin-induced fibrillization, ThT fluorescence; Potency, µM (titrated, usually from 57.4 µM), actives largely listed as inhibitors; 2.1% of 270,000 active; also: nearly all actives have a fitted effect of over 55% in size
Target sequence (P10636 561-689 P618L limits assumed): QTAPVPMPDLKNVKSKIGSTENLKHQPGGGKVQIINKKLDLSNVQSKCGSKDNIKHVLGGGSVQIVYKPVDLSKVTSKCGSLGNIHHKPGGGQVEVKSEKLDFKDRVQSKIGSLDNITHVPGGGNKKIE
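Tau K18 P301L fragment (15 uM unlabeled plus 0.24 uM Alexa 594-labeled) in 100 mM sodium acetate pH 7 with compound, fibrillization induced by 20 uM heparin for 6 hr at 37 C. Thioflavin T (30 uM) added, fluorescence read after 1 hr (ex 450, em 510 nm).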
Sfp PPTase inh: qHTS Assay for Inhibitors of Bacillus subtilis Sfp phosphopantetheinyl transferase (PPTase) | 4'-phosphopantetheinyl transferase ffp (Bacillus subtilis), Q9F4F7 | Biochemical Sfp PPTase activity, qHTS | Potency, µM, usual class: inhibitors | 3.5% of 310,000 active | AID 1490, 2009;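 also: the enzyme is Sfp with the accession as filed and its product quenches rhodamine fluorescence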
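With Hepes-Na pH 7.6 buffer containing 10 mM MgCl2, Sfp (15 nM) modified BHQ-2-YbbR (12.5 uM) using rhodamine-CoA (5 uM). Two reads 30 minutes apart at 525/598 nm yielded each well's rate.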
Tau fluor cs: Counterscreen qHTS for Inhibitors of Tau Fibril Formation, Fluorescence Polarization; tau K18 P301L (four-repeat tau fragment) Alexa594 fluorescence, heparin fibrillization; Potency, µM (series often up to 57.7 µM); 0.93% of 280,000 active; also: nearly all actives have a fitted effect of over 55% in size
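Human K18 P301L tau (15 uM unlabeled plus 0.24 uM Alexa 594-labeled, final) in 100 mM sodium acetate pH 7 was mixed with compound and 20 uM heparin and incubated 6 hr at 37 C.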
Tau fibril FP: qHTS for Inhibitors of Tau Fibril Formation, Fluorescence Polarization; K18 P301L tau heparin fibrillization, Alexa594 FP, 6 h; Potency, µM (doses to about 57.7 µM), usual class: inhibitors; 0.39% of 280,000 active; AID 1468, 2008; also: nearly all actives have a fitted effect of over 55% in size
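FP of Alexa 594-tau after heparin (20 uM) induction. Substrate: human K18 P301L, 15 uM unlabeled, 0.24 uM labeled. Buffer 100 mM sodium acetate pH 7. 6 hr, 37 C.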
Numbers stand for hits; 0 = inactive; ? = inconclusive; - = not tested or not shown; ! = a repeat was not active; [ ] = dose if it differs, or a comment. Unless noted, calls follow the shape of the dose curve; as a rule, active = well fitted curve in the direction sought with a large enough effect; inconclusive = small, poorly fitted or top-dose-only effect, or another doubt; inactive = no such curve, though single readings can be large; an effect the other way counts as inactive or inconclusive.

SMILES	Coupling enz	JMJD2E inh	Tau ThT inhib	Sfp PPTase inh	Tau fluor cs	Tau fibril FP
Clc1ccc(-n2nnc(-c3nccs3)n2)cc1Cl	0	12.6µM	?	39.8µM	0	?
CC1CCN(S(=O)(=O)c2ccc3nc(NCc4ccccc4)ccc3c2)CC1	-	-	0	-	?	0
COc1ccc(C(=O)/C=C/c2ccc(OC)cc2OC)c(O)c1	0	0	18µM	?	0	0
COC(=O)C1=C[C@@H](C(=O)OC)C2C3=C(C(=O)[C@]2(C)NC(=O)c2ccccc2)[C@H](C)n2c(=O)n(-c4ccccc4)c(=O)n2[C@@H]3C1 (some centres undefined)	0	-	-	0	-	-
CC(=O)c1sc(NC(=O)c2c(F)cccc2F)nc1C	0	0	0	0	0	0
OC[C@@H]1O[C@H](O)[C@H](O)[C@@H](O)[C@@H]1O	0	-	-	0	-	-
NCC[C@H](O)C(=O)N[C@@H]1C[C@H](N)[C@@H](O[C@H]2O[C@H](CN)CC[C@H]2N)[C@H](O)[C@H]1O[C@H]1O[C@H](CO)[C@@H](O)[C@H](N)[C@H]1O	-	-	-	0	-	-
Cc1c(N=C2NN=C(c3ccc(Cl)cc3)CS2)c(=O)n(-c2ccccc2)n1C	0	0	?	50µM	0	0
Cc1cc(=O)n(Cc2ccccc2)c(O)c1C#N	0	-	-	0	-	-
COc1cc(/C=N/NC(=O)c2ccc(F)cc2)ccc1OC(=O)c1ccco1	0	0	0	0	0	0
O=c1[nH]c(N/N=C\c2ccc3c(c2)OCO3)nc2ccccc12	0	0	0	20µM	0	0
COC(=O)c1c(NC(=O)C(Cl)Cl)sc2c1C(C(=O)OC)CC2 (centres undefined)	0	0	?	0	0	0
CCOC(=O)N1CCN([N+]([O-])=NOc2cc(O/N=[N+](\[O-])N(CC)CC)c([N+](=O)[O-])cc2[N+](=O)[O-])CC1	0	-	-	0	-	-
N=c1c2c(-c3ccccc3)c(-c3ccccc3)n(Cc3ccco3)c2ncn1Cc1ccco1	0	0	?	35µM	0	0
CCC(O)c1nc2ccccc2n1CCOc1cc(C)cc(C)c1 (centres undefined)	-	-	0	-	0	0
COc1ccccc1-c1nc(NCc2cnc(C)cn2)c2ccccc2n1	0	?	0	50µM	0	0
COc1ccc(C(=O)/C=C/c2cn(CC(O)CN3CCOCC3)c3ccccc23)cc1 (centres undefined)	0	?	10µM	0	?	?
CCc1cccc(NC(=O)c2oc3ccc4c(c3c2C)C(=O)CC(C)(C)O4)c1	-	-	0	-	0	0
C=CC[N+]1([C@H]2C[C@H]3[C@@H]4CC[C@H]5C[C@H](O)[C@@H](N6CCOCC6)C[C@]5(C)[C@H]4CC[C@]3(C)[C@H]2OC(C)=O)CCCC1	-	-	-	0	-	-
COc1ccc(Br)cc1CNC(=O)Nc1cccs1	0	0	?	50µM	?	0
CCc1ccc(NS(=O)(=O)c2ccc3[nH]cc(C(=O)NC4CCCC4)c(=O)c3c2)cc1	-	-	0	-	?	11.2µM
Brc1csc(C=Nc2ccc3c(c2)OCCOCCOCCOCCO3)c1	0	?	0	0	0	0
COc1ccc(CCNC(=O)CCc2c(C)nc3cc(-c4ccccc4)nn3c2C)cc1OC	-	-	?	-	0	0
Cc1ccc(Nc2nc(CSc3nnnn3-c3ccccc3)cs2)cc1	0	0	?	0	11µM[quencher]	0
O=C(O)CCC(=O)NNc1ncnc2ccccc12	0	?	0	56µM	0	0
SMILES	Coupling enz	JMJD2E inh	Tau ThT inhib	Sfp PPTase inh	Tau fluor cs	Tau fibril FP
O=C(c1cnn(-c2ccc(F)cc2)c1-n1cccc1)N1CCN(c2ccccc2)CC1	-	-	0	-	0	0
Cc1[nH]c2ccccc2c1/C=C/C(=O)c1ccccc1	0	0	?	0	17.8µM[quencher]	0
COc1ccccc1NS(=O)(=O)c1cccc(NC(=O)c2ccc3ccccc3n2)c1	0	0	0	0	?	0
C=CCOC(=O)C1(C(NC(=O)OC)c2ccccc2)C(=O)Cc2ccccc21 (centres undefined)	0	0	0	0	0	0
CC1CC(CC(=O)NNc2nc(-c3ccccc3)cs2)C(=O)O1 (centres undefined)	0	0	0	0	0	0
Fc1ccc(-c2cc(-c3nc(-c4ccccc4)no3)[nH]n2)cc1	-	-	0	-	0	0
COc1ccc(CN2CCN(CCCc3ccccc3)C(CCO)C2)c(OC)c1 (centres undefined)	0	-	-	0	-	-
Cc1ccc2nc(SCC(=O)Nc3ccc4c(c3)CCC4)[nH]c2c1	0	0	?	0	0	0
O=C(NCCSCc1c(F)cccc1Cl)C1CCN(S(=O)(=O)Cc2ccccc2)CC1	-	-	0	-	0	0
COc1c(OC2OC(C(=O)O)C(O)C(O)C2O)cc(O)c2c(=O)cc(-c3ccccc3)oc12 (centres undefined)	0	?	0	39.8µM	0	0
N#Cc1c(N)oc(-c2ccc3c(c2)OCO3)c1-c1ccc2c(c1)OCO2	-38	?	?	0	28µM[quencher]	0
Cc1nc2c(C(=O)NC(C)c3ccccc3)cnn2c(C)c1Cc1ccccc1 (centres undefined)	-	-	?	-	0	0
COc1ccc(NC(=S)N(CCCN2CCC(C)CC2)Cc2cccs2)cc1Cl	0	0	0	31.6µM	0	0
COc1cc(C(=O)Nc2cc3c(cc2C)n(C)c(=O)c(=O)n3C)cc(OC)c1OC	-	-	0	-	0	0
O=C(NCc1ccc(Cl)cc1)c1cc(-c2cccs2)on1	0	0	0	25.1µM	0	0
O=C(Cn1cnc2ccccc21)N/N=C/c1ccccn1	0	0	0	79.4µM	0	0
CCn1c(=O)n(CC)c2cc(N3CCCCC3)c(NC(=O)Nc3cc(Cl)ccc3OC)cc21	-	-	0	-	0	?
Cc1c(C#N)c(O)n(CCO)c(=O)c1N=Nc1ccccc1	0	0	13µM	0	0	0
c1ccc2c(c1)ccc1ncccc12	0	0	0	0	0	0
CCN(CC)c1cc(C)c2cc(NC(=O)c3ccccc3OC)ccc2n1	0	?	?	0	?	0
O=C1CCCC2=C1C1(O)C(=O)c3ccccc3C1(O)O2 (centres undefined)	0	0	3.5µM	0	0	?
CCN(Cc1ccncc1)Cc1c(O)ccc2ccccc12	-33.2	?	?	0	?	0
Cc1cc(/C=N/Nc2ccc([N+](=O)[O-])cn2)c(C)n1-c1ccccc1	0	0	3.5µM	0	?	0
COC(=O)C1=C(C)N(Cc2cccnc2)C(=O)/C1=C\c1sccc1C	0	0	14µM	0	0	0
Cc1cccc(N=C2NC(=O)/C(=C/c3cccn3C)S2)c1	0	0	7.9µM	0	0	0
